PLK1 PBD inh = PLK1 (human) polo-box domain binding inhibition; P53350; Plk1 PBD binding of FITC phosphopeptide, fluorescence polarization; Potency, µM, for inactives: max response, negative = inhibition, most hits filed as inhibitors; 2.8% of 360,000 active; AID 720504; further: potency means the concentration at half of the fitted maximal effect; series mostly up to about 57 µM; on the % scale 0 is the no-effect control and ±100 the full control effect; nearly all actives have a fitted effect of over 65% in size
HP1b chromo inh = inhibitors of HP1-beta chromodomain binding to methylated histone tails; AlphaScreen HP1-beta / biotin-H3K9me3 peptide binding; Potency, µM (doses to about 114 µM), for inactives: at the top dose activity change, negative = inhibition, actives largely listed as inhibitors; 0.56% of 390,000 active; AID 540317; further: potency means the concentration at half of the fitted maximal effect; nearly all actives have a fitted effect of over 70% in size
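Compound inhibition of the preformed complex between 50 nM HP1-beta and 50 nM biotinylated H3K9me3 peptide was read by AlphaScreen. Buffer was PBS pH 7.4 with 0.01% Tween-20. Incubations ran 30 min at room temperature, with 10 ug/mL donor/acceptor beads.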
JMJD2A Tudor inh = inhibitors of human JMJD2A Tudor domain | 4.4% of 390,000 active | Potency, µM (series often up to 114 µM), without a hit: at the highest dose activity change, negative = inhibition, usual class: inhibitors | AlphaScreen JMJD2A-Tudor / H3K4me3 peptide binding | O75164; further: potency means the concentration at half of the fitted maximal effect; on the % scale 0 is the no-effect control and ±100 the full control effect; nearly all actives have a fitted effect of over 50% in size
BAZ2B inh = BAZ2B (human) inhibition | AlphaScreen BAZ2B-H3K14Ac peptide displacement | Q9UIF8 | Potency, µM (highest dose often 114 µM), for the others: at the highest dose activity change, negative = inhibition, actives largely listed as inhibitors | 4.4% of 360,000 active; further: potency means the concentration at half of the fitted maximal effect; on the % scale 0 is the no-effect control and ±100 the full control effect; nearly all actives have a fitted effect of over 60% in size
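AlphaScreen displacement: compounds (up to 110uM) incubated 30 min at room temperature with a preformed 50 nM BAZ2B/50 nM biotinylated H3K14Ac peptide complex in PBS pH 7.4 with Tween-20. Donor and acceptor beads at 10 ug/mL final added, 20 min light-protected before reading.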
PI5P4Ka inh = inhibitors of human PI5P4K alpha. 1.2% of 330,000 active. max response, %. P48426. AID 652105. PI5P4Kalpha enzyme, ADP-Glo luminescence, 60 min; stronger effect = lower value; active means max response of -50% or lower; inconclusive means between -30% and -50%; inactive means -30% or higher; further: value at the top dose of about 77 µM; on the % scale 0 is the no-effect control and ±100 the full control effect
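ADP-Glo luminescence end-point read after a 60 min room-temperature kinase reaction of PI5P4Kalpha plus substrate, initiated with ATP at 5 microM final. Buffer: 0.038 M HEPES pH 7.4, EGTA, 0.1% CHAPS, 5% DMSO.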
GCN5L2 inh = blocks human GCN5L2 histone acetyltransferase; Potency, µM (series often up to 58.9 µM), inactives show top-dose activity change, negative = inhibition, hits mostly inhibitors; Q92830; 0.21% of 390,000 active; AID 504327; GCN5L2 HAT assay, ThioGlo1 CoA-SH fluorescence; further: potency means the concentration at half of the fitted maximal effect; on the % scale 0 is the no-effect control and ±100 the full control effect
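qHTS, 1536-well. 20nM enzyme, pH 7.5 HEPES/EDTA/Tween-20 buffer; 15 min compound preinc., RT. Start: 75uM H3(1-25), 70uM AcCoA, 50uM ThioGlo1. Read Ex340/Em540 at t=0 (autofluorescence flag) and t=20 min.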
Numbers without * were called inactive; [ ] = another dose, or the depositor's remark. Shown are actives, neighbours in structure and some others; about 7% of the full set was active somewhere. Unless noted, the call rests on the fitted dose curve; in most records, active means well fitted curve in the direction sought with a large enough effect; inconclusive means small, poorly fitted or top-dose-only effect, or another doubt; inactive means no such curve, though single readings can be large; an effect the other way counts as inactive or inconclusive.

COc1ccccc1/C=C/C=N/N1CCN(Cc2ccccc2)CC1 was read as PLK1 PBD inh -8.8%, HP1b chromo inh 13.7%, JMJD2A Tudor inh -17.4%, BAZ2B inh 31.6µM*, PI5P4Ka inh 3.0 and GCN5L2 inh -9.1%.
`CCOC(=O)CN1NC2(CCCCCCC2)NC1=S` gave PLK1 PBD inh -0.5%, HP1b chromo inh 40.6%, JMJD2A Tudor inh 28.2µM*, BAZ2B inh -20.7%, PI5P4Ka inh -3.2 and GCN5L2 inh -11.3%.
`Cc1onc(-c2ccccc2)c1C(=O)n1nnc2ccccc21` gave PLK1 PBD inh inconclusive, HP1b chromo inh 70.3%, JMJD2A Tudor inh -5.5%[57.1 µM], BAZ2B inh -26.8%, PI5P4Ka inh -5.1 and GCN5L2 inh -2.1%.
Screening Cc1ccc(O)c(N=NC2=C(O)CC(C)(C)CC2=O)c1 returned PLK1 PBD inh 6.2%, HP1b chromo inh -32.8%, JMJD2A Tudor inh 56.2µM*, BAZ2B inh 31.6µM*, PI5P4Ka inh -22.2 and GCN5L2 inh -8.5%.
For O=C(NCc1ccc(F)cc1)C1CCN(S(=O)(=O)N2CCCC2)CC1 the results were PLK1 PBD inh 11.9µM*, HP1b chromo inh 17.6%, JMJD2A Tudor inh inconclusive, BAZ2B inh -3.3%, PI5P4Ka inh -25.1 and GCN5L2 inh -10.2%.
For CCCCOc1ccc(Cc2cnc(N)nc2N)cc1 the results were PLK1 PBD inh 4.6%, HP1b chromo inh 29.0%, JMJD2A Tudor inh -28.3%, BAZ2B inh -7.0%, PI5P4Ka inh -3.1 and GCN5L2 inh -6.6%.
Brc1ccccc1-c1nnc(CSc2nncn2-c2ccccc2)o1 was read as PLK1 PBD inh 26.7µM*, HP1b chromo inh -10.8%, JMJD2A Tudor inh inconclusive, BAZ2B inh 9.0%, PI5P4Ka inh inconclusive and GCN5L2 inh -1.1%.
CCOc1cccc2sc(N(CCCN(C)C)C(=O)c3ccc(S(=O)(=O)N(C)Cc4ccccc4)cc3)nc12 was read as PLK1 PBD inh -2.1%, HP1b chromo inh 3.6%, JMJD2A Tudor inh -19.4%, BAZ2B inh -21.4%, PI5P4Ka inh 0.6 and GCN5L2 inh -0.2%.
`COc1ccc(NC(=O)CNC(=O)Cn2cnc3sc4c(c3c2=O)CCCC4)cc1OC` gave PLK1 PBD inh 0.5%, HP1b chromo inh 23.3%, JMJD2A Tudor inh -16.0%, BAZ2B inh 0.4%, PI5P4Ka inh 2.0 and GCN5L2 inh -4.5%.
Screening CC(=O)NC(CC(=O)O)C(=O)NC(CCC(=O)O)C(=O)O (stereo unspecified) returned GCN5L2 inh -5.8%.
For CCCOc1ccccc1C(=O)N(Cc1ccco1)C1CCS(=O)(=O)C1 (stereo unspecified) the results were PLK1 PBD inh 29.9µM*, HP1b chromo inh -8.5%, JMJD2A Tudor inh -23.3%[11.4 µM], BAZ2B inh 1.5%, PI5P4Ka inh -22.2 and GCN5L2 inh -2.7%.
For Cc1ccc(NC(=O)c2ccc3ncsc3c2)cc1S(=O)(=O)N(C)C the results were BAZ2B inh 56.2µM* and GCN5L2 inh -16.9%.
For Cc1cc(C)c(S(=O)(=O)c2ccccc2)c(OC(=O)c2ccc(Cl)cc2Cl)n1 the results were PLK1 PBD inh -20.3%, HP1b chromo inh 102.6%, JMJD2A Tudor inh -22.3%, BAZ2B inh 56.2µM*, PI5P4Ka inh -27.3 and GCN5L2 inh 0.0%.
For CCOc1ccc(-c2nnc3sc(COc4ccccc4)nn23)cc1 the results were PLK1 PBD inh -2.7%, HP1b chromo inh 38.3%, JMJD2A Tudor inh -11.1%, BAZ2B inh -5.1%, PI5P4Ka inh 0.4 and GCN5L2 inh -5.9%.
Screening CC(C)Nc1nc(NC(C)C)nc(N(C)N)n1 returned PLK1 PBD inh -8.4%, HP1b chromo inh 29.8%, JMJD2A Tudor inh 35.5µM*, BAZ2B inh 3.16µM*, PI5P4Ka inh -0.4 and GCN5L2 inh 5.3%.

Assay outcomes (PubChem)
